Measurements published in PubChem BioAssay (NCI).
The panel holds about 79,000 compounds, 15% with a hit somewhere; the sample as a whole holds those more often. The source made the active and inactive calls. Rule as the data show it: active = growth inhibition above about 70%; inactive = the rest.

Columns and labels:
[1] = NCI Yeast Anticancer Drug Screen. Data for the rad52 strain (AID 147);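 also: 0% = growth of vehicle-treated control cultures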; conditions: S. cerevisiae rad52 mutant growth inhibition, hits give high values
Summary of the method: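 Growth of repair-deficient yeast cells was compared between compound-treated and vehicle-treated cultures to give percent inhibition.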

[2] = NCI Yeast Anticancer Drug Screen. Data for the rad50EPP+ strain (AID 151);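 also: 0% = growth of vehicle-treated control cultures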; conditions: S. cerevisiae rad50 mutant strain, hits give high values
Summary of the method: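 Measured: growth inhibition of rad50EPP+ yeast. Reference: vehicle-treated controls. Screen uses strains with defined genetic alterations in DNA damage repair or cell cycle control.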

[3] = NCI Yeast Anticancer Drug Screen. Data for the mgt1 strain (AID 153); conditions: S. cerevisiae mgt1 mutant growth inhibition, hits give high values
Summary of the method: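 Compounds were applied to mgt1 mutant yeast, and growth was then compared against vehicle-treated control cultures to give percent inhibition.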

[4] = NCI Yeast Anticancer Drug Screen. Data for the rad50 strain (AID 155);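 also: 0% = growth of vehicle-only cultures of the same strain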; conditions: S. cerevisiae rad50 strain growth inhibition, hits give high values
Summary of the method: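 Genetically altered yeast (DNA repair pathway); compound treatment; growth inhibition vs vehicle ctrl.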

[5] = NCI Yeast Anticancer Drug Screen. Data for the mec2-1 strain (AID 157); conditions: S. cerevisiae mec2-1 strain, hits give high values
Summary of the method: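 Compounds were applied to mec2-1 yeast cells. Their growth was then compared with that of vehicle-treated cultures to give growth inhibition.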

[6] = NCI Yeast Anticancer Drug Screen. Data for the rad14 strain (AID 159);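 also: 0% = growth of vehicle-treated control cultures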; conditions: S. cerevisiae rad14 strain growth inhibition, hits give high values
Summary of the method: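 Test compounds were applied to a repair-deficient yeast strain. Its growth was then compared with that of cultures given vehicle alone, and inhibition was expressed relative to those controls.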

[7] = NCI Yeast Anticancer Drug Screen. Data for the sgs1 mgt1 strain (AID 161);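 also: 0% = growth of cultures given vehicle only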; conditions: S. cerevisiae sgs1 mgt1 strain, hits give high values
Summary of the method: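 Growth of a repair-deficient yeast mutant was monitored after compound treatment and expressed as inhibition relative to vehicle-treated cultures.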

[8] = NCI Yeast Anticancer Drug Screen. Data for the CLN2oe strain (AID 163);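 also: 0% = growth of vehicle-only control cultures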; conditions: S. cerevisiae CLN2oe strain, hits give high values
Summary of the method: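 Cells of an engineered yeast line with disturbed cell-cycle regulation are treated with compound. Inhibition of growth is then calculated relative to the vehicle-treated reference.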

[9] = NCI Yeast Anticancer Drug Screen. Data for the cln2 rad14 strain (AID 165);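 also: 0% = growth equal to vehicle treated cultures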; conditions: S. cerevisiae cln2 rad14 strain, hits give high values
Summary of the method: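 Strain: cln2 rad14 yeast, altered in cell cycle control and DNA damage repair. Read-out: growth inhibition vs vehicle.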

[10] = NCI Yeast Anticancer Drug Screen. Data for the bub3 strain (AID 167); conditions: S. cerevisiae bub3 mutant strain, hits give high values
Summary of the method: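 Yeast carrying a defined mutation is treated with each compound, and growth is compared with that of vehicle-exposed cells to give inhibition.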

[11] = NCI Yeast Anticancer Drug Screen. Data for the wt2 strain (AID 169);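 also: 0% = growth of vehicle-treated yeast cultures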; conditions: S. cerevisiae wt2 strain growth inhibition, hits give high values
Summary of the method: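 Growth of compound-treated yeast is measured and expressed as inhibition relative to vehicle-only controls.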

[12] = NCI Yeast Anticancer Drug Screen. Data for the mlh1 strain (AID 171);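 also: 0% = growth of vehicle-treated control cultures of the same strain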; conditions: S. cerevisiae mlh1 strain growth inhibition, hits give high values
Summary of the method: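 Test agents were incubated with yeast bearing a defined DNA damage repair or cell cycle control alteration; values are growth inhibition normalised to vehicle-treated cultures.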

[13] = NCI Yeast Anticancer Drug Screen. Data for the sgs1 strain (AID 173);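 also: 0% = growth of vehicle-only control cultures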; conditions: S. cerevisiae sgs1 mutant, hits give high values
Summary of the method: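 Strain with an altered DNA repair or cell cycle pathway exposed to compound. Growth then measured. Value = inhibition versus vehicle control.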

[14] = NCI Yeast Anticancer Drug Screen. Data for the mlh1 rad18 strain (AID 175); conditions: S. cerevisiae mlh1 rad18 strain growth inhibition, hits give high values
Summary of the method: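 A repair-deficient yeast strain is exposed to test compound, and growth is scored relative to vehicle-treated controls.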

[15] = NCI Yeast Anticancer Drug Screen. Data for the rad18 strain (AID 177); conditions: S. cerevisiae rad18 mutant growth inhibition, hits give high values
Summary of the method: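 DNA-repair-defective yeast; compound treatment; growth inhibition scored against vehicle.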

[16] = at 5.0 µM (retest, dose inferred, filed as 0.5)
[17] = at 50.0 µM (retest, dose inferred, filed as 5.0)

Measured: growth inhibition

CSC1=NNC(SC)=NN1
inactive: [1]; at 1.2 µM -13% | [1]; at 3.7 µM -5% | [1]; at 11.0 µM 3% | [2]; at 1.2 µM -4% | [2]; at 3.7 µM -9% | [2]; at 11.0 µM 0% | [2]; at 33.0 µM 55% | [3]; at 1.2 µM 12% | [3]; at 3.7 µM 14% | [3]; at 11.0 µM 12% | [4]; at 1.2 µM -4% | [4]; at 3.7 µM 0% | [4]; [16] 49% | [4]; at 11.0 µM 15% | [4]; at 33.0 µM 66% | [4]; [17] 41% | [4]; at 50.0 µM 59.9% | [5]; at 1.2 µM -4% | [5]; at 3.7 µM -22% | [5]; [16] 44% | [5]; at 11.0 µM 15% | [5]; [17] 41% | [5]; at 50.0 µM 44.4% | [6]; at 1.2 µM -16% | [6]; at 3.7 µM -4% | [6]; at 11.0 µM 36% | [7]; [16] -1% | [7]; at 50.0 µM 58.5% | [8]; at 1.2 µM -8% | [8]; at 3.7 µM 17% | [8]; at 11.0 µM 15% | [8]; at 33.0 µM 46% | [9]; [16] 61% | [9]; at 50.0 µM 30.9% | [10]; at 1.2 µM -12% | [10]; at 3.7 µM 6% | [10]; [16] 45% | [10]; at 11.0 µM 54% | [10]; at 50.0 µM 68.8% | [11]; at 1.2 µM -2% | [11]; at 3.7 µM 1% | [11]; at 11.0 µM 4% | [11]; at 33.0 µM 61% | [12]; at 1.2 µM -3% | [12]; at 3.7 µM 17% | [12]; at 11.0 µM 20% | [12]; at 33.0 µM 62% | [13]; at 1.2 µM -5% | [13]; at 3.7 µM -11% | [13]; at 11.0 µM 8% | [14]; [16] 44% | [14]; [17] 35% | [14]; at 50.0 µM 39.4% | [15]; at 1.2 µM 4% | [15]; at 3.7 µM 13% | [15]; at 11.0 µM 60%
active: [1]; at 33.0 µM 70% | [1]; at 100.0 µM 98% | [2]; at 100.0 µM 98% | [3]; at 33.0 µM 83% | [3]; at 100.0 µM 99% | [4]; at 100.0 µM 97% | [5]; at 33.0 µM 89% | [5]; at 100.0 µM 99% | [6]; at 33.0 µM 87% | [6]; at 100.0 µM 98% | [7]; [17] 100% | [8]; at 100.0 µM 99% | [9]; [17] 99% | [10]; at 33.0 µM 89% | [10]; [17] 99% | [10]; at 100.0 µM 99% | [11]; at 100.0 µM 99% | [12]; at 100.0 µM 98% | [13]; at 33.0 µM 75% | [13]; at 100.0 µM 98% | [15]; at 33.0 µM 93% | [15]; at 100.0 µM 98%
